Experimental data from PubChem BioAssay AID1845225 (National Center for Advancing Translational Sciences (NCATS), 2023).
Inconclusive results are not listed. Active and inactive are the calls of the source. Calls come from the whole dose curve; as a rule, active = well fitted curve in the direction sought with a large enough effect; inconclusive = small, poorly fitted or top-dose-only effect, or effect the other way, or another doubt; inactive = no such curve, though single readings can be large or run the other way.

assay: Confirmatory redox qHTS assay for identification of artifact compounds.; conditions: Amplex Red/HRP redox cycling with DTT, fluorescence; series mostly up to 39 µM; redox activity vs DA3003: at the top concentration
Description: PI: Alexander Tropsha Ph.D. UNC Eshelman School of Pharmacy University of North Carolina, Chapel Hill, North Carolina Hits from high-throughput screening (HTS) of chemical libraries are often false positives due to their interference with the assay detection technology. In response to this problem, we generated the largest publicly available library of chemical liabilities and developed a free webtool to predict HTS artifacts, both of which are described herein. More specifically, we generated, curated, and integrated HTS datasets for thiol reactivity, redox activity, and luciferase (firefly and nano) activity. Using these curated datasets, we developed and validated several Quantitative Structure-Interference Relationship (QSIR) models to predict nuisance behavior. […] These models were employed for virtual profiling of the National Center for Advancing Translational Science's (NCATS) in-house library, and 256 compounds for each assay were selected for the experimental validation of nuisance behavior. The BA for these external predictions ranged from 58 to 78% for compounds within the applicability domains of the models. […] The models developed in this study, along with aggregation models previously developed by our group (SCAM Detective) were implemented in "Liability Predictor," an online tool which may be used as part of chemical library design or for triaging HTS hits. Both the models and the curated datasets are publicly available at https://liability.mml.unc.edu/.
PROTOCOL TABLE SEQUENCE No. (e.g., 1, 2, 3, etc.); […] (e.g., Cells, Incubation, Reagent, etc.); VALUE; DESCRIPTION. 1; Reagent; 3 uL; Amplex Red and HRP mixture. 2; Compounds and control; 16 nL; Kalypsis pin tool (Wako USA) equipped with a 1536-well pin head. 3; Incubation; 15 min. 4; Reagent; 1 uL; […]. 5; Incubation; 30 min. 6; Detection; Fluorescence, ViewLux microplate reader, 525 nm excitation, 598 nm emission. NOTES (numbers refer to Sequence numbers above) 1. 3 uL of a mixture containing Amplex Red (25 uM final concentration) and horseradish peroxidase (HRP; 250 mU/mL final concentration) in assay buffer (HBSS) was dispensed into all wells of a 1536-well assay plate (solid-bottom black plate; Greiner Bio One, Monroe, NC). 2. […] 3. 15 min. incubation at room temperature protected from light. 4. 1 uL of DTT (prepared fresh; final concentration 250 uM) was dispensed for a final assay volume of 4 uL. 5. Plates were centrifuged (121xg, 15 seconds) and incubated for 30 minutes at room temperature protected from light. 6. Samples were read for fluorescence (Ex/Em = 525(20)/598(25) nm) on a ViewLux CCD imager (PerkinElmer). Data were normalized to DMSO (0% activity) and DA3003 (10 uM final concentration; 100% activity) and the resulting percent inhibition data were fitted to a 4-parameter Hill equation using NCATS in-house software.

Redox activity vs DA3003, inactive:
Cc1ccc(C)c(C(=O)N2CCC(c3nc4c(nnn4Cc4ccccc4)c(=O)[nH]3)CC2)c1 4.18%
CC(C)C[C@H](NC(=O)[C@@H](Cc1c[nH]c2ccccc12)NC(=O)[C@H](Cc1ccc(O)cc1)NC(=O)[C@H](CO)NC(=O)[C@H](Cc1c[nH]c2ccccc12)NC(=O)[C@H](Cc1cnc[nH]1)NC(=O)[C@@H]1CCC(=O)N1)C(=O)N[C@@H](CCCN=C(N)N)C(=O)N1CCC[C@H]1C(=O)NCC(N)=O 13.9% [at 13.1 µM]
O=C(COc1ccc(Cl)cc1)Nc1ccc2nc(SCC(=O)N3CCCC3)sc2c1 5.51%
COc1ccccc1CNC(=O)CCC(=O)N1Cc2ccccc2Oc2ncccc21 3.23%
Cc1cc(C)nc(NC(=S)N2CCN(c3ccc(F)c(F)c3F)CC2)c1 -0.662%
CCCCCCOc1ccc(CC(=O)O)cc1 -0.0906%
O=C1C2C3CCCC3=C3CCCC3C2C(=O)N1c1ccc(Cl)cc1 (stereo not given) 1.34%
CC(C)C[C@H](NC(=O)[C@@H](Cc1c[nH]c2ccccc12)NC(=O)[C@H](Cc1ccc(O)cc1)NC(=O)[C@H](CO)NC(=O)[C@H](Cc1c[nH]c2ccccc12)NC(=O)[C@H](Cc1cnc[nH]1)NC(=O)[C@@H]1CCC(=O)N1)C(=O)N[C@@H](CCCN=C(N)N)C(=O)N1CCC[C@@H]1C(=O)NCC(N)=O 9.85%
Cc1cccc(N2CCN(CCCNC(=O)c3nnc(Cc4c(F)cccc4Cl)o3)CC2C)c1 (stereo not given) 3.43%
CC1(C)S[C@@H]2[C@H](NC(=O)C3(N)CCCCC3)C(=O)N2[C@H]1C(=O)O 11.8%
CCOc1ccc2nc(N3CCC(C(=O)Nc4ccc(Br)cc4F)CC3)sc2c1 0.802%
Cc1cc(C(=O)N2CCN(c3cccc(Cl)c3)CC2)c2c(C)nn(-c3ccccc3Cl)c2n1 7.17%
O=C(CCn1c(=O)c2cccn2c2cccnc21)N1CCN(c2ccccc2F)CC1 3.64%
O=C1c2ccccc2C(=O)N1c1ccc2ncccc2c1 -1.1%
O=C(CSc1nnc2scc(-c3ccc(Cl)cc3)n12)Nc1cccc(C(F)(F)F)c1 -0.385%
COc1ccc(NC(=O)CSc2nc(-c3ccccc3)nc3c2Cc2c(CO)cnc(C)c2O3)cc1Cl 6.51%
CCOc1ccc(C[C@H]2NC(=O)CCSSC[C@@H](C(=O)N3CCC[C@H]3C(=O)N[C@@H](CCCN)C(=O)NCC(N)=O)NC(=O)[C@H](CC(N)=O)NC(=O)[C@H]([C@@H](C)O)NC(=O)[C@H]([C@@H](C)CC)NC2=O)cc1 18.2%
Cc1cc(C)cc(-n2ccn(Cc3ccc(F)cc3)c(=O)c2=O)c1 0.558%
C[C@@H]1CC2C3CCC4=CC(=O)C=C[C@]4(C)[C@@]3(F)C(O)C[C@]2(C)[C@@]1(O)C(=O)COC(=O)c1cccc(S(=O)(=O)O)c1 (stereo not given in full) 5.29%
Cc1cc(C)c(S(=O)(=O)NCC(c2ccco2)S(=O)(=O)c2cccs2)c(C)c1 (stereo not given) -0.316%
COc1ccc(CCNC(=O)Cn2ncc3c(C)n(Cc4ccccc4F)c(C)c3c2=O)cc1OC 8.43%
C=C[C@@H]1C[C@@H](C=C)OP(=O)(O[C@@H](C=C)[C@@H](C)C(=O)OC)O1 (stereo not given in full) -1.09%
O=S(=O)(NCCCCNS(=O)(=O)c1cccc2cccnc12)c1cccc2cccnc12 3.74%
O=C(Nc1cc2c(cc1C(=O)c1ccccc1Cl)OCCO2)c1ccc(Br)cc1 -0.336%
CCOC(=O)c1c(C)[nH]c(CCC(=O)NCCCN2CCN(c3ccc(F)cc3)CC2)c1C 9.99%
CCCC(=O)O[C@]1(C(=O)COC(C)=O)CC[C@H]2[C@@H]3C[C@H](F)C4=CC(=O)C=C[C@]4(C)[C@@]3(F)[C@@H](O)C[C@@]21C 6.19%
CCOc1ccc(CCNC(=O)c2cnc3c(-c4ccccc4)c(C)nn3c2C)cc1OCC 3.51%
O=S(=O)(c1ccc(Cl)cc1)N1CCC(c2ccncc2)CC1 -0.214%
O=C(CN1C(=O)CCn2nc(-c3ccccc3)cc21)NCc1ccc(Cl)cc1 4.22%
O=C(Nc1nnc(-c2ccccc2)s1)c1ccc(S(=O)(=O)N2CCCC2)cc1 -0.334%
Cc1ccc(C(=O)CSc2nc(-c3ccccc3)nc3c2CCCC3)c(C)c1 -1.81%
CCOC(=O)C1CCN(C(c2ccc(OCC)cc2)c2c(O)cc(C)n(CCOC)c2=O)CC1 (stereo not given) 4.71%
CCCCCCCCOc1ccc(C(=O)O)cc1 3.88%
CCCCCOC(=O)c1[nH]c2c(c1C)C(=O)CC(c1ccco1)C2 (stereo not given) 0.438% [at 78.4 µM]
O=C(Cn1nc2c(cc1=O)CCCC2)Nc1ccc(F)cc1F -0.537%
CC(NC(=O)CSc1nc(-c2ccccc2F)nc2cc(=O)[nH]n12)c1nc2ccccc2n1C (stereo not given) 4.09%
Cc1cccc(C)c1NC(=O)CCSCCc1ccccn1 4.48%
COc1ccc(C(CNC(=O)c2oc3cc(C)c(C)cc3c2C)N2CCCCC2)cc1 (stereo not given) 3.53%
O=C(CCC(=O)N1CCSc2ccccc21)Nc1ccc(Cl)cc1 1.2%
CCC(CC)c1nn2c(=O)cc(COc3ccc(NC(=O)c4ccccc4C)cc3)nc2s1 -0.612%
